Assay results taken from PubChem BioAssay (NCI).
About 79,000 compounds went through this panel and 15% of them were active in at least one assay; those are over-represented in the sample as a whole. Calls of active or inactive are those of the source. Cut-off read from the data, not from the text of the source: active = growth inhibition above about 70%; inactive = the rest.

Test: NCI Yeast Anticancer Drug Screen. Data for the wt1 strain (AID 149);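 note: 0% = growth of vehicle-treated wt1 cultures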
Settings: S. cerevisiae wt1 strain (SPY 50644) growth inhibition, hits give high values
Method: Growth inhibition of yeast strains with defined genetic alterations is measured as a screen for potential anti-cancer activity. Selected strains with alterations in DNA damage repair or cell cycle control were exposed to compounds and growth inhibition was measured relative to vehicle treated controls. The strain used in this assay is wt1

Compound	growth inhibition (at 1.2 µM)	growth inhibition (at 3.7 µM)	growth inhibition (at 11.0 µM)	growth inhibition (at 33.0 µM)	growth inhibition (at 100.0 µM)
O=C1C=CC(=Nc2ccc3c(c2)Cc2cc(NC(=O)C(F)(F)F)ccc2-3)O1	3% (inactive)	4% (inactive)	11% (inactive)	20% (inactive)	95% (active)
Brc1ccc(-c2cc3c(cc2C2SCCS2)OCO3)cc1	-24% (inactive)	-17% (inactive)	-26% (inactive)	-14% (inactive)	-7% (inactive)
CC(C)/C(Cl)=N\OC(=O)Nc1ccccc1F	1% (inactive)	4% (inactive)	9% (inactive)	17% (inactive)	18% (inactive)
COc1cccc2nc3ccccc3nc12	-2% (inactive)	-2% (inactive)	3% (inactive)	45% (inactive)	91% (active)
C=C1CC(Cn2cc(Br)c(=O)[nH]c2=O)(c2ccc(-c3ccccc3)cc2)OC1=O (stereo not given)	1% (inactive)	6% (inactive)	15% (inactive)	26% (inactive)	83% (active)
CSC(=S)Nc1cc(C)ccn1	-9% (inactive)	-3% (inactive)	17% (inactive)	32% (inactive)	79% (active)
CC(=O)OCC(=O)C1(O)CCC2C3CCC4CCCCC4(C)C3CCC21C (stereo not given)	-20% (inactive)	-14% (inactive)	7% (inactive)	50% (inactive)	77% (active)
COc1cc(C(=O)/C=C/c2ccccc2O)ccc1O	-11% (inactive)	73% (active)	98% (active)	99% (active)	98% (active)
